The subject of the assay is Noggin (protein binding on small-molecule microarray). Briefly: small molecules binding Noggin protein – biochemical, 635/667 nm fluorescence, primary screen (AID 1095).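 Further: score merges 667 nm feature fluorescence with signal to noise over triplicate slides.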 The note with it: 635 nm fluorescence, higher = more signal.
Molecule `Cc1ccc(S[C@]2(C(=O)O)CC(=O)N(Cc3cc(C(F)(F)F)cc(C(F)(F)F)c3)[C@@H]2c2ccc(CO)cc2)cc1` came in with a composite z-score of -1.6.

`CCOC(=O)[C@H]1[C@@H]2C(=O)N3CCC[C@H]3[C@H](O[Si](C(C)C)(C(C)C)C(C)C)[C@H]2C=C2CCN(S(=O)(=O)c3ccc(C)cc3)C[C@H]21` showed a composite z-score of 0.55.

In turn, `CO[C@H]1O[C@H](CO)[C@@H](OC(=O)Nc2ccccc2-c2ccccc2)[C@H](OC(=O)Nc2ccc3c(c2)OCO3)[C@H]1OC(=O)Nc1ccc2c(c1)OCO2` showed a composite z-score of 0.852.

`COc1ccccc1CN1C(=O)c2ccccc2[C@@]2(Cc3ccccc3N(CC(F)(F)F)C2=O)[C@@H]1c1ccc(CO)cc1`: the composite z-score came to 1.18.

`CN(C)C(=O)[C@@]1(Cc2ccccc2CN=[N+]=[N-])N=C(c2ccc(OCCCO)cc2)O[C@H]1c1ccccc1CN=[N+]=[N-]` gave a composite z-score of -0.586.

Molecule `COc1ccc(CCN2C(=O)[C@@]3(Cc4ccccc42)c2ccccc2C(=O)N(Cc2ccccc2OC)[C@H]3c2ccc(CO)cc2)cc1` had a composite z-score of -1.36.

Take `O=C1C2C=CC(C(O)c3ccc(Br)cc3)N(Nc3ccccc3F)C2C(=O)N1c1ccccc1` (stereo unspecified): the composite z-score was -0.231.

Molecule `C=CCC(OC(C)=O)[C@@H]1[C@@H](N(Cc2cccc3ccccc23)C(=O)Cc2ccc(OC)cc2)c2cc(OCCCO)ccc2N1C(=O)c1ccc2ccccc2n1` (stereo partly specified) showed a composite z-score of 0.201.

Regarding `COC(=O)C(CC#Cc1ccc2c(c1)[C@]1(C(=O)N2)[C@H](c2ccccc2OCCO)N2[C@H](c3ccccc3)[C@H](c3ccccc3)OC(=O)[C@H]2[C@@H]1C(=O)NC[C@H](O)c1ccccc1)C(=O)OC`, the composite z-score came to 1.1.

The molecule `COc1ccc([Si](C)(C)[C@H]2[C@H](CCO)O[C@@]3(C(=O)N(Cc4cccc(N5C(=O)COc6ccccc65)c4)c4ccccc43)[C@@H]2C)cc1` gave a composite z-score of 0.164.

Take `CCCCCCc1nc(C2CC2)cc2c1[Si](C(C)C)(C(C)C)OC2`: the composite z-score is -0.798.

With `C=CCNC(=O)[C@@H]1[C@H]2C(=O)O[C@H](c3ccccc3)[C@H](c3ccccc3)N2[C@H](c2ccc(O)cc2)[C@@]12C(=O)N(C(=O)OCCOC)c1ccc(C#CC3(O)CCCCCC3)cc12`, the composite z-score was -0.669.

In turn, `CC(CO)N1C(=O)[C@@H]2[C@H]3C(=O)OCC=C[C@H]3OC23C=CCN(Cc2ccccc2)C(=O)[C@@H]13` (stereo partly specified) came in with a composite z-score of -0.662.

For the molecule `[N-]=[N+]=NCc1ccccc1C[C@@]1(C(=O)NCc2ccccc2)N=C(c2ccc(OCCCO)cc2)O[C@@H]1c1ccccc1N=[N+]=[N-]`, the composite z-score is -0.247.

With `C=CCN1Cc2ccccc2[C@H]2OC(c3ccc(OCCCO)cc3)=N[C@@]2(CC=C)C1=O`, the composite z-score amounted to 1.55.

Molecule `Cc1cc(C)cc(N2C(=O)CSC2c2cccc([N+](=O)[O-])c2)c1` (stereo unspecified) displayed a composite z-score of 0.713.

With `CCOc1cc(C(O)C2C=CC3C(=O)N(C)C(=O)C3N2Nc2ccccc2)ccc1O` (stereo unspecified), the composite z-score was -0.386.

In the case of `[N-]=[N+]=Nc1ccccc1C[C@]1(C(N)=O)N=C(c2ccc(OCCCO)cc2)O[C@H]1c1ccccc1N=[N+]=[N-]`, the composite z-score is -0.306.

In turn, `NC(=O)NCC#Cc1ccc2c(c1)[C@]1(C(=O)N2)[C@H](C(=O)O)[C@H]2C(=O)O[C@H](c3ccccc3)[C@H](c3ccccc3)N2[C@@H]1c1ccc(OCCO)cc1` returned a composite z-score of 0.205.

Take `CCCCCCc1nc(C2CC2)cc2c1[Si](C(C)C)(C(C)C)O[C@H]2c1ccccc1`: the composite z-score turned out to be 0.639.

Consider `COc1cc2c(cc1OC)CN(C(=O)[C@@H]1[C@H]3C(=O)O[C@H](c4ccccc4)[C@H](c4ccccc4)N3[C@H](c3ccc(OCCO)cc3)[C@@]13C(=O)Nc1ccc(C#CC4(O)CCCCCC4)cc13)CC2`, for which the composite z-score came out at 1.47.

`O=C1C[C@@](C(=O)NCCN2CCOCC2)(c2ccc([N+](=O)[O-])cc2)[C@@H](c2ccc(CO)cc2I)N1C1CCCCC1` came in with a composite z-score of 0.914.

As to `COC(=O)[C@@]1(Cc2ccc(F)cc2)[C@H]2c3cc(C(=O)N4CCCC4)n(CCc4ccc(O)c(O)c4)c3C[C@H]2CN1C(=O)c1ccccc1`, the composite z-score was -0.97.

The molecule `CC(C)N1C(=O)C[C@@](C(=O)NCCCN(C)C)(c2ccc([N+](=O)[O-])cc2)[C@H]1c1ccc(CO)cc1` gave a composite z-score of -0.131.

The molecule `COC(=O)C1=CC(CCCO)=CC(C2CC2)N(C)C=C1C(=O)OC` (stereo unspecified) yielded a composite z-score of -0.178.

`COC(=O)c1c(CC[C@@H](CO)NC(=O)N2CCC[C@H]2Cn2cc(Cc3ccccc3)nn2)oc(C(C)=O)c1C(=O)OC`: the composite z-score was found to be 0.387.

`O=C(N1CCCCC1)[C@@]1(CCS(=O)(=O)c2ccccc2)COC(c2ccc(OCCCO)cc2)=N1` came in with a composite z-score of 1.04.

In turn, `CC1=C[C@@]2(CO)C(=O)[C@]3(CO3)[C@@H]1[C@H]1[C@]2(C)C=C(CO)C(=O)[C@]12CO2` returned a composite z-score of 0.177.

Molecule `CCCNC(=O)[C@@]1(c2ccc([N+](=O)[O-])cc2)CC(=O)N(C2CCCCC2)[C@@H]1c1ccc(CO)cc1` had a composite z-score of 1.65.

Consider `NC(=O)NCC#Cc1ccc2c(c1)[C@]1(C(=O)N2)[C@H](C(=O)NC[C@H](O)c2ccccc2)[C@H]2C(=O)O[C@H](c3ccccc3)[C@H](c3ccccc3)N2[C@@H]1c1ccc(OCCO)cc1`, for which the composite z-score was -0.0728.

`O=C1NC(=O)C2C1C=CC(C(O)CCc1ccccc1)N2Nc1ccc(Cl)cc1Cl` (stereo unspecified) displayed a composite z-score of -0.839.

`CCCCC=C[C@@H](NC(=O)c1ccc(-c2ccccc2)cc1)c1ccccc1` came in with a composite z-score of -0.323.

`COc1ccc([Si](C)(C)[C@@H]2[C@@H](CC(=O)N(CCO)Cc3ccccc3)O[C@]3(C(=O)N(Cc4cccc(N5CCOC5=O)c4)c4ccccc43)[C@H]2C)cc1` displayed a composite z-score of 0.726.

Molecule `CC(C)N1CC=CC23O[C@@H]4C=CCOC(=O)[C@@H]4[C@H]2C(=O)N(CCCO)[C@@H]3C1=O` (stereo partly specified) yielded a composite z-score of 0.927.

The molecule `C=CCNC(=O)[C@H]1[C@@H]2C(=O)O[C@@H](c3ccccc3)[C@@H](c3ccccc3)N2[C@@H](c2ccc(O)cc2)[C@]12C(=O)N(C(=O)OCCOC)c1ccccc12` came in with a composite z-score of 0.537.

For `O=C1OCC=C[C@H]2OC34C=CCN(c5ccc(Cl)cc5)C(=O)[C@H]3N(CCO)C(=O)[C@@H]4[C@@H]12` (stereo partly specified), the composite z-score was -2.04.

Source of the values: PubChem BioAssay.
